The results in this text go back to PubChem BioAssay (NCI).

About 83,000 compounds went through this panel and 20% of them were active in at least one assay; those are over-represented in the sample as a whole.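 In brief: 96-well plates, 48 h treatment, single concentration, percent growth endpoint.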 Unmarked numbers belong to inactive results. Activity calls are given as the source filed them. How the source made its calls: active means growth percent below 10; inactive means the rest.

Holding throughout (assay): NCI-60 one-dose screen, 48 h (100 = growth as untreated, 0 = no growth, -100 = all killed)
Common to all, as to settings: 10 µM unless noted

In experiment [1] the test system is NCI-H23 lung.
For experiment [2], the system named is NCI-H226 lung.
Experiment [3] relates to NCI-H322M lung.
In experiment [4] the test system is HOP-62 NSCLC.
Experiment [5] has as its system NCI-H460 lung.
The test system of experiment [6] is HOP-92 NSCLC.
Experiment [7] concerns NCI-H522 lung.
Experiment [8] relates to A549/ATCC NSCLC.
Experiment [9] relates to 786-0 renal.
Experiment [10] has as its system COLO 205 colon.
Experiment [11] deals with DU-145 prostate.
Experiment [12] deals with K-562 leukemia.
Experiment [13] deals with MALME-3M melanoma.
For experiment [14], the system named is MDA-MB-231 breast.
In experiment [15] the test system is RXF 393 renal.
The test system of experiment [16] is SF-268 CNS.
The test system of experiment [17] is SF-295 CNS.
Experiment [18] has as its system SF-539 CNS.
The subject of experiment [19] is UACC-257 melanoma.
Experiment [20] deals with M14 melanoma.

With `COC(=O)[C@@H](Cc1c[nH]c2ccccc12)NC[C@@H](O)CN1C(=O)/C(=C\c2cc(OC)c(OC)c(OC)c2)c2ccccc21`, the growth in experiment [1] was 76.6%; in experiment [2], 58.5%; in experiment [3] it was 84.8%; in [4], 64.8%; in experiment [5], 68.2%; in experiment [6] it was 68%. Moreover, the growth was 67.4% in experiment [7]; 67.2% in experiment [8]; 77.6% in experiment [9]; 73.8% in experiment [10]; 75.1% in experiment [11]; 36% in experiment [12]. Further, the growth in [13] was 84.8%; in experiment [14] it was 82.5%; in experiment [15], 72%; in experiment [16], 70.6%; in [17], 69.4%; in experiment [18], 93.3%. For the same compound, the growth in [19] is 62.2%; in experiment [20], 64.6%.
For the compound `COCCNC(=O)Cc1cc(-c2ccc(Cl)cc2)n(-c2ccccc2)c1C`, the growth in experiment [1] was 73.6%; in [2], 89.8%; in experiment [3], 95.4%; in experiment [4], 2.89% (active); in [5] it was 94%; in experiment [6], 78.8%. Also, the growth was 58.8% in [7]; 82.1% in experiment [8]; 88.7% in experiment [9]; 96.3% in experiment [10]; 101% in experiment [11]; 64.7% in [12]. The growth in experiment [13] was 93.7%; in [14] it was 89.9%; in experiment [15], 84.8%; in experiment [16], 88.5%; in experiment [17], 85.6%; in [18] it was 92.8%. In addition, the growth in experiment [19] was 95.6%; in experiment [20] it was 88.1%.
For `O=C(/C=C/C12c3ccccc3C(c3ccccc31)C1C(=O)NC(=O)C12)c1cccs1` (stereo not given), the growth is 37.4% in experiment [1]; 73.4% in [2]; 31.9% in experiment [3]; 41.3% in [4]; 17.3% in experiment [5]; 37.1% in experiment [6]. Also, the growth in experiment [7] is 28%; in experiment [8], 43.5%; in [9], 43.4%; in experiment [10], 44%; in [11], 13.5%; in [12], 16.8%. Besides, the growth was 75.6% in [13]; 51.6% in experiment [14]; 28.1% in [15]; 32.9% in experiment [16]; 52.5% in experiment [17]; 53.9% in [18]. Besides, the figures for the growth in experiment [19] and in experiment [20] were 45.7% and 48.2%, respectively.
As to `O=C(Nc1cccc(Cl)c1)Oc1c(Cl)c(Cl)c(Cl)c(Cl)c1Cl`, the growth was 88.1% in experiment [1]; 83.8% in [2]; 109% in experiment [3]; 81.7% in experiment [4]; 101% in experiment [5]; 58.7% in experiment [6]. Moreover, the growth in experiment [7] was 83.9%; in experiment [8], 96.8%; in experiment [9], 97.9%; in [10], 101%; in [11], 95.6%; in [12], 98.6%. The growth in [13] was 101%; in [14], 94.3%; in experiment [15] it was 117%; in [16], 95.9%; in [17] it was 90%; in [18] it was 95.3%. Moreover, the results for the growth in experiment [19] and in experiment [20] were 110% and 97.3%, respectively.
For `Cc1nn(C)c2ncnc(Nc3ccccc3Br)c12`, the growth in experiment [1] was 101%; in experiment [2] it was 96.3%; in [3] it was 106%; in [4], 101%; in [5], 106%; in [6] it was 104%. In addition, the growth in experiment [7] was 98.7%; in experiment [8] it was 99.3%; in experiment [9], 97.8%; in [10], 119%; in experiment [11] it was 103%; in experiment [12], 97.1%. Further, the growth was 111% in experiment [13]; 85.2% in experiment [14]; 104% in experiment [15]; 99.2% in [16]; 95.8% in experiment [17]; 99.9% in [18]. Moreover, the growth in [19] is 105%; in experiment [20], 101%.
In the case of `O=C1/C(=C/c2ccc(Br)cc2)COc2ccc(O)cc21`, the growth is 101% in experiment [1]; 95.5% in experiment [2]; 95.6% in experiment [3]; 99% in [4]; 102% in experiment [5]; 99.9% in [6]. In addition, the growth in experiment [7] is 15.8%; in [8], 91.1%; in experiment [9] it was 76.4%; in [10], 86.8%; in experiment [11] it was 101%; in experiment [12], 9.11% (active). Moreover, the growth in experiment [13] was 91.7%; in [14] it was 85.9%; in experiment [15], 95.9%; in experiment [16], 89.8%; in experiment [17], 100%; in experiment [18], 92.5%. Moreover, the growth in [19] was 103%; in experiment [20] it was 83.7%.
Regarding `CCOC(=O)C1=C(c2ccccc2)N=C2N(c3ccccc3)N=C(C(C)=O)N2C1c1ccc(Br)cc1` (stereo not given), the growth in experiment [1] was 94.3%; in experiment [2], 96.1%; in experiment [3], 95.3%; in [4] it was 103%; in experiment [5], 98%; in experiment [6], 89.5%. Further, the growth is 95.3% in experiment [7]; 91.2% in experiment [8]; 100% in experiment [9]; 124% in experiment [10]; 101% in [11]; 86.9% in experiment [12]. Moreover, the growth in experiment [13] was 97.3%; in experiment [14] it was 89.2%; in experiment [15], 66.8%; in [16], 92.6%; in experiment [17] it was 90.3%; in [18] it was 96.3%. The values for the growth in [19] and in experiment [20] were 93.4% and 100%, respectively.
As to `COc1ccc(-c2ccc(-c3ccc(C(=N)N)nc3)s2)cc1`, the growth is -29.9% (active) in [1]; 83.4% in [2]; -19.8% (active) in experiment [3]; -54.9% (active) in experiment [4]; -85.1% (active) in [5]; 77.9% in experiment [6]. Moreover, the growth is -44.9% (active) in experiment [7]; -56.7% (active) in experiment [8]; -84.2% (active) in experiment [9]; -52.2% (active) in experiment [10]; -91.5% (active) in experiment [11]; -27% (active) in [12]. In addition, the growth in experiment [13] is 87.7%; in experiment [14] it was -79.8% (active); in [15], 66.4%; in experiment [16] it was -65.4% (active); in experiment [17], -81.2% (active); in experiment [18] it was -98.4% (active). The growth is 84.6% in experiment [19] and -56.6% (active) in [20].
